The record followed here is PubChem BioAssay (NCI).

Compounds without any hit were thinned out: in the full panel of roughly 83,000, 20% have a hit.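 Single-dose data. Exposure time 48 hours. Values below 10 considered active.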 Unmarked numbers belong to inactive results. Active and inactive are the calls of the source.

Holding throughout (assay): NCI-60 one-dose screen, 48 h (100 = growth as untreated, 0 = no growth, -100 = all killed)
Details in all cases: 10 µM unless noted

In assay [1] the test system is DU-145 prostate.
Assay [2] relates to K-562 leukemia.
For assay [3], the system named is MALME-3M melanoma.
Assay [4] has as its system MDA-MB-231 breast.
For assay [5], the system named is RXF 393 renal.
For assay [6], the system named is SF-268 CNS.
Assay [7] deals with SF-295 CNS.
For assay [8], the system named is SF-539 CNS.
Assay [9] deals with UACC-257 melanoma.
Assay [10] concerns M14 melanoma.

With `COc1cccc(-c2nc3sccn3c2-c2ccnc(NCCNS(=O)(=O)c3cccc(Cl)c3)c2)c1`, the growth in assay [1] was 44.1%; in assay [2], 25.3%; in assay [3], 63.2%; in assay [4], 68.3%; in assay [5], 47.5%; in [6], 42.7%. Further, the growth in [7] is 33.8%; in assay [8], 72.6%; in assay [9], 58%; in [10], 48.4%.
Regarding `O=C(NCCc1ccc(O)c(O)c1)C12CC3CC(CC(C3)C1)C2`, the growth in [1] was 101%; in assay [2], 92.6%; in assay [3], 107%; in assay [4], 85.5%; in assay [5], 101%; in assay [6], 89.6%. Also, the growth in assay [7] is 128%; in assay [8] it was 80.4%; in [9], 98.8%; in assay [10], 103%.
On to `Cc1cc(NCc2cc(Nc3ccnc4cc(Cl)ccc34)ccc2F)nc(N2CCSCC2)n1`, for which the growth is 23.6% in [1]; -24.9% (active) in assay [2]; -30.7% (active) in assay [3]; -8.18% (active) in assay [4]; -5.98% (active) in [5]; 38.8% in [6]. In addition, the growth in assay [7] was -57.3% (active); in assay [8], -72.2% (active); in [9], 17.6%; in assay [10], -51.6% (active).
In the case of `C=CCSc1nc2ccccc2cc1/C=N/O`, the growth in assay [1] is 110%; in [2], 92.3%; in [3] it was 129%; in assay [4], 97.6%; in [5] it was 68.8%; in [6] it was 90.8%. In addition, the growth is 94.7% in assay [7], 104% in [8], 87.6% in [9] and 91% in assay [10].
Take `c1coc(-c2c3ccc(=[N+]4CCCCC4)cc-3oc3cc(N4CCCCC4)ccc23)c1`: the growth in [1] is -96.2% (active); in assay [2], -49.9% (active); in assay [3] it was -71.9% (active); in assay [4], -56.5% (active); in assay [5], -93.8% (active); in assay [6], -83.4% (active). Further, the growth in assay [7] is -75.2% (active); in assay [8], -93.3% (active); in [9], -75.4% (active); in assay [10], -94.3% (active).
As to `CC(=O)OC1CCC2(C)C(=CC3C4CCC(=O)C4(C)CCC32)C1` (stereo not given), the growth in assay [1] is 101%; in [2], 95%; in assay [3] it was 112%; in assay [4], 98.2%; in assay [5], 115%; in assay [6] it was 96%. The growth is 95.5% in [7], 99.1% in assay [8], 110% in assay [9] and 98% in [10].
Regarding `Cc1ccc(C(=NN=C(N)N)c2ccc(C)cc2)cc1`, the growth in assay [1] is -16.6% (active); in assay [2] it was 5.03% (active); in assay [3], 40.4%; in [4] it was -11.3% (active); in [5], -16.1% (active); in assay [6] it was 16.7%. The growth is 0.547% (active) in assay [7], -2.53% (active) in [8], 25.9% in [9] and -74.7% (active) in [10].
For the molecule `Nc1ccc2c(c1)c(N)nn2C(=O)Nc1ccc(Cc2ccccc2)cc1`, the growth in assay [1] is 79.3%; in assay [2] it was -5.66% (active); in [3], 75.3%; in [4] it was 60.6%; in assay [5], 99.8%; in assay [6], 83.9%. Besides, the growth in [7] is 48%; in assay [8], 73.6%; in assay [9] it was 79.1%; in assay [10], 46.8%.
Regarding `CC/C=C\C/C=C\C[C@H](O)C/C=C1/C(=O)C=C[C@@H]1C/C=C\CCCC(=O)O`, the growth in [1] is 35.4%; in assay [2], 10.5%; in assay [3], 47%; in [4], 25.6%; in assay [5], 68.5%; in assay [6], 53.9%. For the same molecule, the growth in assay [7] is 86.2%; in assay [8], 32.7%; in assay [9], 31.3%; in assay [10], 14.3%.
On to `CCN(CC)CCn1nc2c3c(cccc3c1=O)-c1ccccc1-2`, for which the growth in [1] is 20.9%; in assay [2] it was 13.8%; in assay [3], -9.04% (active); in assay [4] it was 37.7%; in assay [5], 24.2%; in assay [6], 45.9%. Moreover, the growth in assay [7] was 7.02% (active); in assay [8], 30.7%; in assay [9], 2.85% (active); in assay [10], 28.4%.
With `CN(C)c1ccc(-c2cc(-c3ccc(Nc4nc(Nc5ccc(Cl)cc5)nc(Nc5ccc(Cl)cc5)n4)cc3)no2)cc1`, the growth in assay [1] was 47.7%; in [2], 24.8%; in [3] it was 54%; in [4], 35.6%; in [5] it was -42.1% (active); in assay [6] it was 45%. The growth in [7] was -16.8% (active); in assay [8], 46.1%; in assay [9], 65.7%; in assay [10], 61.6%.
For the molecule `COc1ccc(N=C(c2ccccc2)C2C(=O)c3ccccc3C2=O)cc1`, the growth in assay [1] was 99.8%; in assay [2] it was 75.4%; in [3] it was 103%; in [4], 103%; in assay [5] it was 72.1%; in assay [6] it was 97.7%. Besides, the growth in assay [7] was 67.2%; in assay [8], 72.3%; in assay [9], 93.8%; in assay [10] it was 92%.
Regarding `c1ccc2cc3nc4cc5ccccc5cc4nc3cc2c1`, the growth in assay [1] is 110%; in assay [2], 95.1%; in assay [3], 134%; in assay [4], 86.6%; in [5], 137%; in [6], 97.7%. Further, the growth in [7] was 134%; in assay [8] it was 108%; in [9], 98.2%; in [10], 101%.
Turning to `NC(N)=Nc1nc2ccccc2n2c1nc1ccccc12`, the growth in assay [1] is 33.3%; in [2], 17.9%; in assay [3], 35.6%; in assay [4] it was 53.2%; in assay [5] it was 35%; in assay [6], 28.5%. Moreover, the growth in [7] was 24.2%; in assay [8] it was 50.3%; in [9], 60.3%; in assay [10], 42.6%.
Take `COC(=O)[C@]12CC[C@@H](C)[C@H](C)[C@@H]1C1=CC[C@@H]3[C@@]4(C)C(C=O)=C[C@@](C)(COC(=O)/C=C/c5ccccc5)[C@@H]4[C@H](O)C[C@@]3(C)[C@]1(C)CC2`: the growth in assay [1] was -3.76% (active); in [2], 9.93% (active); in [3] it was -43.2% (active); in assay [4], 0.0701% (active); in assay [5] it was -40.6% (active); in assay [6], 14.7%. The growth was 1.14% (active) in assay [7], -10.7% (active) in assay [8], -43.2% (active) in assay [9] and -43% (active) in [10].
Consider `CN(C)CCNc1nc2ccccc2c2c1c1c(n2Cc2ccccc2)-c2ccccc2C1=O`, for which the growth in [1] is -100% (active); in assay [2], -57.9% (active); in [3] it was -59% (active); in assay [4], -79.8% (active); in assay [5], -65.5% (active); in [6] it was -81.9% (active). Further, the growth was -77.3% (active) in assay [7], -91.3% (active) in assay [8], -85.3% (active) in assay [9] and -81.8% (active) in [10].
For `C=C1C(=O)O[C@H]2[C@H]1CC/C(COC(=O)C(=O)c1c[nH]c3ccccc13)=C\CC[C@@]1(C)O[C@@H]21`, the growth in [1] was -31.4% (active); in assay [2], -4.12% (active); in [3] it was -63.1% (active); in [4], -56.8% (active); in [5], -89.1% (active); in assay [6], -46.3% (active). Further, the growth in assay [7] was 56.6%; in [8], -65.3% (active); in assay [9], -69.3% (active); in assay [10] it was -57.2% (active).
For the molecule `COc1ccc(N2CCN(c3nc(-c4cc(OC)c(OC)c(OC)c4)nc4ccccc34)CC2)cc1`, the growth in assay [1] was 93.5%; in assay [2], 79.1%; in assay [3] it was 108%; in [4], 71%; in assay [5] it was 92.6%; in assay [6], 87.7%. The growth was 95.2% in [7], 96.9% in [8], 102% in assay [9] and 71.3% in assay [10].
Consider `COc1ccc(-c2csc(C3=C(O)CN(C(C)C)C3=N)n2)cc1OC`, for which the growth in assay [1] was 108%; in assay [2], 87.7%; in [3], 96.4%; in assay [4] it was 81.1%; in assay [5], 83.6%; in assay [6], 117%. In addition, the growth was 113% in assay [7], 88.9% in [8], 105% in assay [9] and 136% in assay [10].
Regarding `CCc1c2c(nc3ccc(OC(=O)OCc4ccc(B5OC(C)(C)C(C)(C)O5)cc4)cc13)-c1cc3c(c(=O)n1C2)COC(=O)[C@]3(O)CC`, the growth in assay [1] is 4.84% (active); in [2], 13.1%; in [3], -43.9% (active); in assay [4], 17.4%; in [5], -64.7% (active); in [6] it was -7.41% (active). Besides, the growth in assay [7] is 0.0181% (active); in assay [8], -62.9% (active); in assay [9], -60% (active); in assay [10], 4.15% (active).
On to `C=CCOC1=CC(=O)c2ccccc2C1=O`, for which the growth is 59.9% in [1]; 26.8% in [2]; 69% in [3]; 77.3% in assay [4]; 111% in assay [5]; 82% in assay [6]. Also, the growth in assay [7] was 98.1%; in assay [8], 116%; in assay [9], 55.8%; in assay [10], 79.5%.
